From PubChem BioAssay AID1159580 (chemical genetic matrix, 2015)
Where “and” joins values, the source holds several entries; their conditions need not be identical. Equal values may be shown once. Out of some 5,500 compounds screened, about 2,000 (36%) were called active. Roughly 18% stayed inconclusive and do not appear here. Rule as the data show it: active = normalized growth mostly below about 0.91 (no sharp cut-off); inconclusive = no clear call, values can overlap the other calls; inactive = mostly above about 0.92. Some of the results follow.

Experiment: chemical genetic growth profiling, strain panel (AID 1159580);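 also: tested at 20 µM; growth read once vehicle control cultures reached saturation at 30 °C; 1 = growth at the plate median or of vehicle wells; lower values mean less growth of the strain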
Settings: S. cerevisiae deletion strains, growth OD

Measured: normalized growth

COc1cc2c(cc1OC)C(C)NCC2 (stereo unspecified)
inactive: locus YAL013W, strain DEP1, active compounds read low 0.996 | locus YAL021C, strain ccr4, active compounds read low 0.967 | locus YAL026C, strain drs2, active compounds read low 0.959 | locus YAL030W, strain snc1, active compounds read low 0.985 | locus YBL061C, strain skt5, active compounds read low 0.97 | locus YBR009C, strain hhf1, active compounds read low 0.965 | locus YBR021W, strain FUR4, active compounds read low 0.995 | locus YBR023C, strain chs3, active compounds read low 0.957 | locus YBR171W, strain sec66, active compounds read low 0.958 | locus YBR229C, strain ROT2, active compounds read low 0.995 | locus YBR231C, strain swc5, active compounds read low 0.982 | locus YBR279W, strain paf1, active compounds read low 0.989 | locus YCL011C, strain gbp2, active compounds read low 0.979 | locus YCL016C, strain dcc1, active compounds read low 1 | locus YCL029C, strain bik1, active compounds read low 0.979 | locus YCL069W, strain vba3, active compounds read low 0.962 | locus YCR088W, strain abp1, active compounds read low 0.982 | locus YDL005C, strain med2, active compounds read low 0.976 | locus YDL035C, strain GPR1, active compounds read low 1 | locus YDL040C, strain nat1, active compounds read low 0.984 | locus YDL074C, strain BRE1, active compounds read low 1 | locus YDL101C, strain DUN1, active compounds read low 0.996 | locus YDL185W, strain tfp1, active compounds read low 0.986 | locus YDL192W, strain arf1, active compounds read low 0.98 | locus YDR001C, strain nth1, active compounds read low 0.988 | locus YDR069C, strain doa4, active compounds read low 0.921 | locus YDR101C, strain arx1, active compounds read low 0.979 | locus YDR137W, strain rgp1, active compounds read low 0.977 | locus YDR150W, strain NUM1, active compounds read low 1.01 | locus YDR159W, strain sac3, active compounds read low 0.927 | locus YDR162C, strain NBP2, active compounds read low 1.02 | locus YDR195W, strain ref2 0.963 | locus YDR297W, strain sur2, active compounds read low 1 | locus YDR318W, strain mcm21, active compounds read low 0.986 | locus YDR334W, strain swr1, active compounds read low 0.951 | locus YDR335W, strain msn5, active compounds read low 0.971 | locus YDR388W, active compounds read low 0.978 | locus YDR392W, strain spt3, active compounds read low 0.992 | locus YDR502C, strain sam2, active compounds read low 0.981 | locus YEL003W, strain gim4, active compounds read low 0.976 | locus YEL037C, strain rad23, active compounds read low 0.968 | locus YEL061C, strain CIN8 (second series), active compounds read low 0.966 | locus YEL061C, strain CIN8, active compounds read low 0.995 | locus YER015W, strain faa2, active compounds read low 0.976 | locus YER016W, strain bim1, active compounds read low 0.983 | locus YER110C, active compounds read low 0.963 | locus YER111C, strain swi4, active compounds read low 0.959 | locus YER155C, strain BEM2 (second series), active compounds read low 0.985 | locus YER155C, strain BEM2, active compounds read low 0.99 | locus YER167W, strain BCK2, active compounds read low 0.994 | locus YFR010W, strain ubp6, active compounds read low 0.945 | locus YGL078C, strain dbp3, active compounds read low 0.982 | locus YGL086W, strain mad1, active compounds read low 0.982 | locus YGL167C, strain pmr1, active compounds read low 0.969 | locus YGL173C, strain kem1, active compounds read low 0.97 | locus YGL227W, strain vid30, active compounds read low 0.985 | locus YGL240W, strain doc1, active compounds read low 0.986 | locus YGL248W, strain PDE1, active compounds read low 1 | locus YGL253W, strain hxk2, active compounds read low 0.961 | locus YGR078C, strain PAC10, active compounds read low 1.02 | locus YGR135W, strain pre9, active compounds read low 0.959 | locus YGR252W, strain gcn5, active compounds read low 0.996 | locus YHR013C, strain ard1, active compounds read low 0.961 | locus YHR027C, strain rpn1, active compounds read low 0.976 | locus YHR030C, strain SLT2, active compounds read low 0.993 and 1.04 | locus YHR079C, strain IRE1 (second series), active compounds read low 0.979 | locus YHR079C, strain IRE1, active compounds read low 1.03 | locus YHR094C, strain hxt1, active compounds read low 0.985 | locus YHR129C, strain ARP1, active compounds read low 1 | locus YHR142W, strain chs7, active compounds read low 0.988 | locus YHR200W, strain rpn10, active compounds read low 0.98 | locus YIL066C, strain RNR3, active compounds read low 1.02 | locus YIL073C, strain SPO22, active compounds read low 1.02 | locus YIL125W, strain kgd1, active compounds read low 0.981 | locus YIR030C, strain dcg1, active compounds read low 0.976 | locus YJL092W, strain hpr5, active compounds read low 0.936 | locus YJL095W, strain BCK1 (second series), active compounds read low 0.969 | locus YJL095W, strain BCK1, active compounds read low 1.02 and 0.99 | locus YJL115W, strain asf1, active compounds read low 0.951 | locus YJL129C, strain trk1, active compounds read low 0.948 | locus YJL134W, strain LCB3, active compounds read low 0.988 | locus YJL154C, strain vps35, active compounds read low 0.974 | locus YJL164C, strain tpk1, active compounds read low 1.01 | locus YJL166W, strain qcr8, active compounds read low 0.977 | locus YJL168C, strain set2, active compounds read low 0.978 | locus YJL187C, strain SWE1 (second series), active compounds read low 1.01 | locus YJL187C, strain SWE1, active compounds read low 0.961 | locus YJR043C, strain POL32, active compounds read low 1.02 | locus YJR066W, strain TOR1, active compounds read low 0.966 | locus YJR075W, strain HOC1, active compounds read low 1.02 | locus YKL009W, strain mrt4, active compounds read low 0.984 | locus YKL068W, active compounds read low 0.98 | locus YKL085W, strain MDH1 (second series), active compounds read low 1.01 | locus YKL085W, strain MDH1, active compounds read low 1.01 | locus YKL160W, strain elf1, active compounds read low 1.01 | locus YKL190W, strain CNB1, active compounds read low 1 | locus YKR001C, strain vps1, active compounds read low 0.982 | locus YKR026C, strain gcn3, active compounds read low 0.974 | locus YKR091W, strain srl3, active compounds read low 0.987 | locus YLL001W, strain dnm1, active compounds read low 0.977 | locus YLL026W, active compounds read low 0.986 | locus YLL041C, strain sdh2, active compounds read low 0.963 | locus YLR027C, strain aat2, active compounds read low 0.966 | locus YLR039C, strain RIC1, active compounds read low 1.02 | locus YLR058C, strain SHM2, active compounds read low 0.996 | locus YLR102C, strain apc9, active compounds read low 0.991 | locus YLR113W, strain HOG1, active compounds read low 1.01 | locus YLR221C, strain rsa3, active compounds read low 0.989 | locus YLR258W, strain gsy2, active compounds read low 0.978 | locus YLR262C, strain YPT6 (second series), active compounds read low 0.964 | locus YLR262C, strain YPT6, active compounds read low 1.05 | locus YLR268W, strain sec22, active compounds read low 0.987 | locus YLR320W, strain mms22, active compounds read low 0.997 | locus YLR330W, strain CHS5, active compounds read low 0.991 | locus YLR342W, strain FKS1 (second series), active compounds read low 0.999 | locus YLR342W, strain FKS1, active compounds read low 0.982 | locus YLR357W, strain rsc2, active compounds read low 0.94 | locus YLR370C, strain arc18, active compounds read low 0.955 | locus YLR371W, strain rom2, active compounds read low 0.98 | locus YLR384C, strain iki3, active compounds read low 0.996 | locus YLR418C, strain cdc73, active compounds read low 0.98 | locus YML016C, strain PPZ1, active compounds read low 0.988 | locus YML032C, strain rad52, active compounds read low 0.978 | locus YML120C, strain ndi1, active compounds read low 0.989 | locus YML124C, strain tub3, active compounds read low 0.986 | locus YMR058W, strain fet3, active compounds read low 0.972 | locus YMR078C, strain ctf18, active compounds read low 0.981 | locus YMR125W, strain sto1, active compounds read low 0.933 | locus YMR129W, active compounds read low 0.985 | locus YMR205C, strain PFK2, active compounds read low 0.989 | locus YMR223W, strain ubp8, active compounds read low 0.977 | locus YMR231W, strain pep5, active compounds read low 0.964 | locus YMR307W, strain GAS1, active compounds read low 1.03 | locus YNL067W, strain RPL9B, active compounds read low 1.02 | locus YNL071W, strain lat1, active compounds read low 0.981 | locus YNL128W, strain TEP1, active compounds read low 0.998 | locus YNL153C, strain GIM3, active compounds read low 1.02 | locus YNL183C, strain NPR1, active compounds read low 0.974 | locus YNL209W, strain ssb2, active compounds read low 0.976 | locus YNL233W, strain BNI4, active compounds read low 1.02 | locus YNL248C, strain rpa49, active compounds read low 0.955 | locus YNL250W, strain rad50, active compounds read low 0.972 | locus YNL271C, strain bni1, active compounds read low 0.985 | locus YNL298W, strain CLA4, active compounds read low 0.972 | locus YNL307C, strain MCK1, active compounds read low 0.978 | locus YNL322C, strain KRE1 (second series), active compounds read low 0.95 | locus YNR049C, strain mso1, active compounds read low 0.952 | locus YNR052C, strain pop2, active compounds read low 0.974 | locus YOL012C, strain htz1 0.939 | locus YOL147C, strain pex11, active compounds read low 0.989 | locus YOR001W, strain rrp6, active compounds read low 0.951 | locus YOR061W, strain CKA2, active compounds read low 0.992 | locus YOR069W, strain VPS5, active compounds read low 0.987 | locus YOR070C, strain gyp1, active compounds read low 0.986 | locus YOR080W, strain dia2, active compounds read low 0.982 | locus YOR083W, strain WHI5, active compounds read low 1.02 | locus YOR106W, strain vam3, active compounds read low 0.998 | locus YOR136W, strain idh2, active compounds read low 0.976 | locus YOR144C, strain elg1, active compounds read low 0.985 | locus YOR184W, strain ser1, active compounds read low 0.998 | locus YOR231W, strain MKK1, active compounds read low 1.02 | locus YOR265W, strain rbl2, active compounds read low 0.977 | locus YOR270C, strain vph1, active compounds read low 0.949 | locus YOR290C, strain snf2, active compounds read low 0.997 | locus YOR316C, strain cot1, active compounds read low 0.99 | locus YPL051W, strain arl3, active compounds read low 0.972 | locus YPL078C, strain atp4, active compounds read low 1 | locus YPL106C, strain sse1, active compounds read low 0.957 | locus YPL240C, strain hsp82, active compounds read low 0.964 | locus YPL241C, strain CIN2, active compounds read low 1 | locus YPL256C, strain CLN2, active compounds read low 1.03 | locus YPR119W, strain clb2, active compounds read low 0.97 | locus YPR141C, strain kar3, active compounds read low 0.987 | locus YPR163C, strain tif3, active compounds read low 0.994 | locus YPR167C, strain met16, active compounds read low 0.964 | strain wtn01, active compounds read low 0.96
